From publication PMC4336329 (PLoS ONE, 2015)
About 14,000 (4.5%) of roughly 310,000 compounds showed an effect of 50% or more. Effects have a minus sign here. The full list was thinned out, with strong results kept by preference.

target: human ether-à-go-go-related gene (hERG) potassium channel (human, UniProt Q12809); test: primary screen, population patch clamp on CHO cells stably expressing hERG; higher = less effect of the substance
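Note: peak tail current of the secondary pulse compared with the same well before compound.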

Chain of human ether-à-go-go-related gene (hERG) potassium channel (Q12809 whole entry, looked up): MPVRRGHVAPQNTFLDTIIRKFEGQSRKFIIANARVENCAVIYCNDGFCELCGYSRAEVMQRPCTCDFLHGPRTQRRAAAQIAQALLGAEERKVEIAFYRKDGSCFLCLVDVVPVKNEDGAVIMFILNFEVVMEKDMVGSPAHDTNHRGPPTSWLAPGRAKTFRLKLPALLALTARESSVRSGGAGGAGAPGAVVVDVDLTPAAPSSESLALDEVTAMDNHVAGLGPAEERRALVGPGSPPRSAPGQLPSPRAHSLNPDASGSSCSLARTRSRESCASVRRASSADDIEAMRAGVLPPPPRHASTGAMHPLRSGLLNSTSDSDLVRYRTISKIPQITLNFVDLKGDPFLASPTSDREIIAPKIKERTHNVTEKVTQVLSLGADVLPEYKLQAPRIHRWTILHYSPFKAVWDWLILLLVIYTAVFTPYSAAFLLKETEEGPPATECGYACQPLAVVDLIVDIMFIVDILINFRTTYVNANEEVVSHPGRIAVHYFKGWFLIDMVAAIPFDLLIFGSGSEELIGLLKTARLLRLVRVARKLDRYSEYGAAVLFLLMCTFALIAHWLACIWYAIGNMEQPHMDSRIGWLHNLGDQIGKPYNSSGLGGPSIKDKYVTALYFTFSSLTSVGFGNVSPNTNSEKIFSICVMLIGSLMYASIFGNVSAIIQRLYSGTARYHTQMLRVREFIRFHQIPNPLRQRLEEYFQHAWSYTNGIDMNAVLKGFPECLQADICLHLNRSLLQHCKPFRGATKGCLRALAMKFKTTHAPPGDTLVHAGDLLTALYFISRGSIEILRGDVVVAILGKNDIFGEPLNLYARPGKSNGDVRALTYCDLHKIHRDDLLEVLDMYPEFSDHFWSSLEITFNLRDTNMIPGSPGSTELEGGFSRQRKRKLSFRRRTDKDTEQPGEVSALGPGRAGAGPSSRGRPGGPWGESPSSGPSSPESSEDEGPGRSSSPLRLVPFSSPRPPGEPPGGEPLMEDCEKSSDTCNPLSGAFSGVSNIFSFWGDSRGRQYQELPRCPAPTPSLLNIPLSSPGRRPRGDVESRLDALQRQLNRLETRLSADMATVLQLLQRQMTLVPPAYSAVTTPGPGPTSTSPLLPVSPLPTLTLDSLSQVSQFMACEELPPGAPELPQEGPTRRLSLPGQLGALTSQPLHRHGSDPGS

Structure (SMILES) | hERG current change (%, negative = inhibition) at 10uM
Br.Cc1ccc(C)c(C(=O)CN2C3=NCCCN3c3ccccc32)c1 | -69.2%
C[C@H](NC(=O)N1CCn2c1nc1ccccc12)C(=O)NCc1ccco1 | -10.6%
O=C(/C=C/c1ccc(Cl)cc1)N1CCOCC1 | 9.65%
CCn1c(SCc2ccc(Cl)cc2)nnc1-c1ccccc1 | -44.4%
COc1ccc(N(C(C)=O)S(=O)(=O)c2cccs2)cc1 | 7.03%
c1ccc(Cn2c(CNc3nc4ccccc4n3CCN3CCCCC3)nc3ccccc32)cc1 | -68.5%
Cc1c(C(=O)N2CCCc3ccccc32)oc2ccc(S(=O)(=O)N3CCOCC3)cc12 | -44.2%
COC(=O)[C@H](CCSC)NC(=O)NCc1cccs1 | 20.6%
COCCNC(=O)c1cc2cc3ccc(OC)cc3nc2o1 | 12.8%
CCO[C@@H]1OC(C(=O)NCc2nc3ccccc3[nH]2)=C[C@H](c2cn(C(C)=O)c3ccccc23)[C@H]1CCCO | -67.2%
COC(=O)Cn1c(C(=O)N2CCCC2)cc2c1C[C@H]1CN(C(=O)c3ccccc3)[C@@](Cc3ccc(F)cc3)(C(=O)OC)[C@@H]21 | -67.4%
CC(NC(=O)C(=O)NCc1cccs1)c1ccccc1 (centres unmarked) | 16.9%
O=c1[nH]c(O)c(C=NC2CCN(Cc3ccccc3)CC2)c(=O)[nH]1 | -31.6%
CCC(=O)N/C(N)=N/c1nc2ccccc2o1 | -10.3%
COc1ccc(C(C)=O)cc1Cn1nc(C)c([N+](=O)[O-])c1C | 18.5%
Cc1ccc(-c2csc(NC(=O)CN3CCC(C(N)=O)CC3)n2)cc1 | 8.38%
CCS(=O)(=O)c1nc(S(=O)(=O)c2ccc(Cl)cc2)c(N2CCC3(CC2)OCCO3)s1 | -51.5%
CC(C)(C)CN1CCN(Cc2nc(-c3ccc(F)cc3)cs2)CC1CCO (centres unmarked) | -62.5%
CCc1cccc(CC)c1NC(=O)C1CN(S(=O)(=O)c2ccccc2)CCN1S(=O)(=O)c1ccccc1 (centres unmarked) | 9.16%
CCOC(=O)c1c(CSc2ccccc2)n(C)c2cc(Br)c(OCC(O)CNC(CO)(CO)CO)cc12 (centres unmarked) | 2.71%

Structure (SMILES) | hERG current change (%, negative = inhibition) at 10uM
O=c1c2ccccc2nnn1Cc1ccc(Br)cc1 | 8.66%
COC(=O)c1ccc(Cn2nc(C)c(Cl)c2C)o1 | 8.75%
COc1ccccc1N1CCN(C(=O)CSc2nc3ncnc(N)c3[nH]2)CC1 | 21.3%
Cn1c(SCC(=O)NNC(=O)c2ccccc2O)nnc1-c1ccccc1 | 18%
O=C(c1ccccc1)N1CCCC(c2nc3c(nnn3Cc3ccccc3)c(=O)[nH]2)C1 (centres unmarked) | -3.63%
CC(=O)Nc1cc(C(=O)O)ccc1S(=O)(=O)c1ccc(C)cc1 | 6.18%
CN(CCc1ccccn1)C(=S)NC(=O)c1ccco1 | 17.1%
Cc1sc2ncnc(NCC3CCCO3)c2c1C.Cl (centres unmarked) | -1.4%
COc1ccc(CNC(=O)COC(=O)c2ccc(OCc3c(C)noc3C)cc2)cc1OC | 13.8%
O=C(NCCN1C(=O)S/C(=C\c2ccc(F)cc2)C1=O)C1CCN(S(=O)(=O)c2cccs2)CC1 | -7.1%
CCOC(=O)c1cc(-c2ccc([N+](=O)[O-])cc2)nc2c1c(=O)[nH]c(=O)n2Cc1ccccc1 | 11.9%
CC(=O)c1ccc(OCC(O)CN2CCCC(C)C2)cc1.Cl (centres unmarked) | -1.2%
Fc1ccc(-c2oncc2-c2nnnn2-c2ccccc2)cc1F | -15.4%
O=C(O)CCc1nc2cccnc2n1Cc1ccccc1 | -24.6%
CCN(CC)CCn1c(=S)[nH]c2cc(C(=O)N3CC(C)CC(C)C3)ccc2c1=O (centres unmarked) | -14.7%
CCOC(=O)N1CCC(NC(=O)CS(=O)Cc2nc(-c3ccc(Cl)cc3)oc2C)CC1 (centres unmarked) | -47.4%
CCCCN(C(=O)Cc1ccc(S(=O)(=O)N2CCOCC2)s1)c1c(N)n(CCCC)c(=O)[nH]c1=O | 0.586%
O=C(C1CCCN(Cc2nc(-c3ccc(Cl)cc3)no2)C1)N1CCOCC1 (centres unmarked) | 1.39%
CCOC(=O)c1ccc(-c2ccc(CO)o2)cc1 | -6.44%
O=C(c1ccco1)N1CCN(C(=S)NCc2ccc(F)cc2)CC1 | -53.1%

Structure (SMILES) | hERG current change (%, negative = inhibition) at 10uM
Cc1ccc(C(=O)Nc2ccc(SC(F)F)cc2)s1 | 24.4%
C/C(CC(=O)Nc1cc(C)ccn1)=N\NC(=O)C(=O)NC(C)C | 12.5%
Cc1ccccc1NC(=O)NC1CCCCCCC1 | 8.64%
Cc1cccc(N2CCN(CC(=O)NCC3CCCCC3)CC2)c1C.Cl | -6.63%
O=C(NCCNc1ccccc1[N+](=O)[O-])c1ccccc1F | 4.11%
O=C(Cn1ncc2c(=O)oc3ccccc3c21)N1CCC(N2CCCCC2)CC1 | -5%
O=C(C1CCN(C2CCN(C/C=C/c3ccccc3)CC2)CC1)N1CCOCC1 | -53.4%
Cc1c(C(=O)NCc2ccccc2)cnn1-c1ccccc1 | -2.6%
Br.CCCn1c(=N)n(CC(=O)c2ccc(Cl)cc2)c2ccccc21 | -53%
Cc1nn(C)c(C)c1C(C)NC(=O)c1ccc(OC2CCN(Cc3ccccn3)CC2)cc1 (centres unmarked) | 18%
CSc1ccccc1C(=O)C1CCCN(Cc2c(C)n(C)n(-c3ccccc3)c2=O)C1 (centres unmarked) | -16.2%
Cc1ccc(S(=O)(=O)Nc2cccc3cccnc23)cc1 | -12.1%
CC(C)(C(N)=O)N1CCN(c2ncc(C(F)(F)F)cc2Cl)CC1 | -42.4%
O=C(c1ccc(Cl)c([N+](=O)[O-])c1)N1CCN(C(=O)c2ccco2)CC1 | -41.6%
Cc1onc(-c2ccccc2)c1C(=O)OCc1nnc(-c2ccc([N+](=O)[O-])cc2)o1 | -71.5%
O=C(COc1ccc(Br)cc1)Nc1ccc(N2CCOCC2)cc1N1CCOCC1 | -7.56%
COc1ccc(-c2nn(-c3ccccc3F)cc2CNCCn2nc(C)cc2C)cc1 | -50.2%
O=[N+]([O-])c1ccc(N2CCN(CCOc3nonc3-c3ccccc3)CC2)c(Cl)c1 | -4.17%
COc1ccc(C2=NN(C(=O)COC(=O)c3ccc(NC(=O)CC#N)cc3)C(c3ccco3)C2)cc1 (centres unmarked) | 5.24%
